# In the library only some 1.8% were active in any assay of this set; here they are far more common.
# Neddylation inh – inhibitors of human cullin neddylation | AID 651699 | P61081+Q13564 | 360,000 compounds, 0.58% hits | inhibition, % at 25 µM | TR-FRET cullin neddylation, biochemical; in the data active = inhibition above about 36%
# Target sequence (P61081 whole entry, looked up): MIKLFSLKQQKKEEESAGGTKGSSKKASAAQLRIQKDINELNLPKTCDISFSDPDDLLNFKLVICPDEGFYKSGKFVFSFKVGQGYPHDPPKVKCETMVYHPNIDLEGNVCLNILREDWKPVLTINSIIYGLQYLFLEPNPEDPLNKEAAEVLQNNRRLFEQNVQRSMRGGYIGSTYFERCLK
# Target sequence (Q13564 whole entry, looked up): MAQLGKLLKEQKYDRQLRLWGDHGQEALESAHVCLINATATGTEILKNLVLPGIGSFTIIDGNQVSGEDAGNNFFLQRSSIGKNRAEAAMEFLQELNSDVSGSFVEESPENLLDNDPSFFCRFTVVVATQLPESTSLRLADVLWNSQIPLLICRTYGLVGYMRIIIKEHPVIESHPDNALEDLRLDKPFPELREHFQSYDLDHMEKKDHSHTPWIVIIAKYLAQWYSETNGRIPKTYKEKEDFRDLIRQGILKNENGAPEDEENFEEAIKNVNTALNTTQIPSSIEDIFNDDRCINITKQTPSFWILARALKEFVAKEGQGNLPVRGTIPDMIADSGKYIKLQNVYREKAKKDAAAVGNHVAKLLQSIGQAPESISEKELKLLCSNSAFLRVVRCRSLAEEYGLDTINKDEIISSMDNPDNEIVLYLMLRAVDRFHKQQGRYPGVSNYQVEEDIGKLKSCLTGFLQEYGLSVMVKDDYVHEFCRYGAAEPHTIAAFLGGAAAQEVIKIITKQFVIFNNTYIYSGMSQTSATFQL
# GRK2 inh – inhibitors of human GRK2 displacing RNA aptamer; P25098; inhibition of aptamer binding, % at 10 µM; bead flow cytometry, FAM-aptamer displacement from GRK2; 330,000 compounds, 0.59% hits;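 active = inhibition of aptamer binding above 40%, roughly 3 SD of noise, on plates passing a quality check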;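 also: median bead fluorescence of bound FAM aptamer so fluorescent compounds give negative values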
# H9c2 protect – protects H9c2 cardiomyocytes from peroxide injury. H2O2 injury protection, ATPLite, 2 h. protection from H2O2 cell death, % at 20 µM. 360,000 compounds, 0.63% hits;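 active = compounds giving at least 50% protection of heart cells from peroxide-induced death in the single-dose screen, raw or plate-pattern-corrected value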;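 also: 0% = DMSO wells with peroxide and 100% = DMSO wells without peroxide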
# HDAC3 inhib – human HDAC3 inhibition. O15379. inhibition, % at 8.3 µM. recombinant HDAC3, fluorogenic peptide/trypsin coupled, fluorescence. 320,000 compounds, 0.15% hits; in the data active = inhibition above about 26%, passing the limit was not always enough
# Neddyl inh conf – confirmation of human cullin neddylation inhibitors | calls only at 25 µM | shares compounds with Neddylation inh | TR-FRET cullin neddylation biochemical assay | AID 652217 | 1,800 compounds, 13% hits; in the data active = inhibition above about 40%;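 also: neddylation substrate is the cullin 1 ring ligase complex with SKP2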
# * = called active by the depositor; i = inactive; . = no result shown; + = active, no number.
SMILES,Neddylation inh,GRK2 inh,H9c2 protect,HDAC3 inhib,Neddyl inh conf
COC(=O)C1CCN(C(=O)c2cc(-c3ccco3)nc3ccccc23)CC1,-8,76*,2,-88,.
Cc1ccc2c(c1)c1c3n2CC(=C2C(=O)OC(C)(C)OC2=O)NC3CCC1 (stereo unspecified),45*,0,13,5,i
Nc1ccc(C(=O)N/N=C/c2cn(Cc3ccccc3)c3ccccc23)cc1,41*,0,-3,15,i
CCC(=O)OCC(=O)Nc1cc(C)c(C)cc1[N+](=O)[O-],-28,0,4,1,.
Cc1ccc(C)c(N2N=C(C(=O)OCc3nnc(-c4cccs4)o3)CCC2=O)c1,-2,.,3,.,.
Cc1c(NC(=O)c2ccc(Cl)c([N+](=O)[O-])c2)cccc1-n1cnnn1,-29,0,18,2,.
Cn1c(SCc2ccccc2)nnc1-c1ccco1,-6,5,-8,-4,.
O=C(Nc1cc(S(=O)(=O)N2CCCCC2)ccc1O)c1ccccc1NS(=O)(=O)c1ccc(F)c(F)c1,51*,0,-8,4,i
Cc1cccc2c3nc4ccccc4nc3n(CCCN3C(=O)c4ccccc4C3=O)c12,23,.,15,.,.
Cc1csc2nc(O)c(C(=O)NCCCN3CCCC3=O)c(=O)n12,0,2,0,3,.
Cc1csc(N2CCN(c3cc4c(cc3Cl)nc(-c3ccncc3)n4CCCN3CCCC3)CC2)n1,30*,0,1,5,i
COCCCn1c(=O)c2sccc2n2c(CCCC(=O)NCc3ccc(F)cc3)nnc12,42*,0,9,-5,i
N#Cc1cc2c(=O)n3ccccc3nc2n(CCCn2ccnc2)c1=N,46*,0,9,-25,i
Nc1c(C(=O)NCCc2ccccc2)nnn1Cc1ccc(Cl)cc1,-12,1,-6,-1,.
CC(OC(=O)CCc1nc2ccccc2c(=O)[nH]1)C(=O)Nc1ncc(Cl)cc1Cl (stereo unspecified),-1,1,2,-3,.
COc1ccc(CN2CCN(CC=C(C)C)C(CCO)C2)cc1Cn1cncn1 (stereo unspecified),1,1,-1,2,.
COc1ccc(N=C(C)C2C(=O)c3ccccc3C2=O)cc1,-37,.,-12,.,.
CNc1c(NS(=O)(=O)c2ccc(C(C)(C)C)cc2)c(=O)oc2ccccc12,42*,1,-9,7,i
COc1cc(/C=C/c2nnc3c4ccccc4ncn23)cc(OC)c1OC,55*,0,68*,-2,i
COCc1cc(C)nc2sc(C(=O)Nc3ccc(OC)cc3)c(N)c12,49*,2,7,-5,+
COc1ccccc1NS(=O)(=O)c1ccc2oc(SCC(=O)N3CCNC3=O)nc2c1,10,2,54*,0,.
COCCN(C(=O)c1cc(-c2ccccc2Cl)nc2ccccc12)c1c(N)n(CC(C)C)c(=O)[nH]c1=O,-12,.,3,.,.
Nc1c(C(=O)NCC2CCCO2)c2nc3ccccc3nc2n1-c1ccccc1 (stereo unspecified),.,1,55*,-82,.
COc1ccc(-c2nn(-c3ccccc3)cc2CO)cc1OC,39*,0,-2,-28,i
O=C(Nc1cccc(O)c1)C(=O)Nc1ccccn1,2,6,-9,3,.
SMILES,Neddylation inh,GRK2 inh,H9c2 protect,HDAC3 inhib,Neddyl inh conf
Cc1ccc(CNC(=O)c2cc(C3CC3)nc3c2cnn3C(C)C)cc1,43*,1,-3,-5,i
COCCn1c(C)cc(/C=C(\C#N)C(=O)OC(C)C(=O)Nc2ccc(NC(C)=O)cc2)c1C (stereo unspecified),52*,0,0,0,i
CC(C)[C@H](NC(=O)c1ccccc1)C(=O)OCC(=O)NCc1ccc(F)cc1,-2,2,8,2,.
O=C(Nc1ccc(NC(=O)c2ccccc2Cl)cc1)c1cccnc1,2,3,-1,2,.
COc1cc(C(=O)Nc2scc(-c3ccc(C)cc3)c2C(=O)O)cc(OC)c1OC,.,3,6,-1,.
Cc1nn(-c2ccccc2)c(Cl)c1C(=O)NCCN(C)C,-2,2,8,0,.
CC(C)NC(=O)/C(=C/c1ccco1)c1ccccc1,39*,0,12,1,i
COc1cc(-c2cc3nc(C)c(C)c(=O)n3[nH]2)cc(OC)c1OC,42*,0,7,-1,i
O=C(N/N=C/c1ccc[nH]1)c1ccc(COc2cccc3cccnc23)cc1,49*,1,-15,2,.
C=C(C)CN(CC)C(=O)CN1C(=O)NC2(CCCc3ccccc32)C1=O (stereo unspecified),-1,0,-2,-1,.
COc1ccc(Cl)cc1Nc1nc(N)c2ccccc2n1,45*,2,-7,9,+
O=c1oc2ccccc2cc1-c1nnc(NCc2ccco2)s1,50*,2,-2,-10,i
OC1CCCN(Cc2c3ccccc3cc3ccccc23)C1 (stereo unspecified),50*,0,2,-40,+
c1nc2sc3c(c2c2nnnn12)CCCC3,26,4,7,-3,.
CCCc1cc(=O)oc2c(C)c(OCC(=O)N3CCC[C@@H]3C(=O)O)ccc12,46*,0,-1,-18,i
c1ccc(Cn2c(-c3ccccc3)nc3nc4ccccc4nc32)cc1,44*,2,0,8,i
OC[C@@H]1CCCN1Cc1cn(-c2ccccc2)nc1-c1ccc2c(c1)OCO2,40*,2,-13,-14,i
Cc1ccn2cc(C(=O)Nc3nnc(C)s3)nc2c1,40*,1,-5,0,i
CC(NC(=O)COC(=O)c1ccc2c(=O)n3c(nc2c1)CCCCC3)c1ccc(F)cc1 (stereo unspecified),-7,.,-2,.,.
CC(/C=C/c1ccco1)=N/NC(=O)CNc1ccccc1C,-6,0,2,-2,.
Cc1ccc2nc(-c3ccc(O)c(O)c3)cn2c1,18,1,-4,-14,.
CCOC(=O)CSc1nc2sc3c(c2c(=O)[nH]1)CC(C)(CC)OC3 (stereo unspecified),-12,0,10,-1,.
CCOCCCn1c(C)nc2c(c1=O)c1nc3ccccc3nc1n2-c1ccc(C)cc1,49*,0,18,-7,i
COC(=O)c1nc2cc3c(cc2c(C)c1C(=O)OC)OCO3,58*,0,2,-19,+
COc1ccccc1-c1nnc(N)s1,41*,3,-4,-28,i
COc1ccccc1NC(=O)NNC(=O)c1ccc2ccccc2c1O,40*,0,2,3,i
Cc1ccc(OCCNC(=O)C2CC(=O)N(Cc3ccccc3)C2)cc1 (stereo unspecified),-17,3,8,-2,.
O=C(O)C1CCN(C(=O)COc2ccc3c4c(c(=O)oc3c2)CCC4)CC1,42*,2,8,-22,i
